# Reference: PubChem BioAssay (NCI)
# The panel holds about 83,000 compounds, 20% with a hit somewhere; the sample as a whole holds those more often.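 Treatment: one concentration, 48 hours, 96-well format. Scoring: percent growth, with anything below 10 considered active.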 A number with no mark means an inactive call. Calls of active or inactive are those of the source.
# Assays:
# Test in all cases: NCI-60 one-dose screen, 48 h (100 = growth as untreated, 0 = no growth, -100 = all killed)
# Conditions in all cases: 10 µM unless noted
# EKVX NSCLC = system: EKVX NSCLC
# SN12C renal = system: SN12C renal
# UO-31 renal = system: UO-31 renal
# ACHN renal = system: ACHN renal
# CAKI-1 renal = system: CAKI-1 renal
# CCRF-CEM leukemia = system: CCRF-CEM leukemia
# MOLT-4 leukemia = system: MOLT-4 leukemia
# A498 renal = system: A498 renal
# TK-10 renal = system: TK-10 renal
Compound,growth (EKVX NSCLC),growth (SN12C renal),growth (UO-31 renal),growth (ACHN renal),growth (CAKI-1 renal),growth (CCRF-CEM leukemia),growth (MOLT-4 leukemia),growth (A498 renal),growth (TK-10 renal)
O=C1NC(=S)S/C1=C\c1cc(Br)ccc1O,107%,102%,67.6%,93.5%,99.5%,79.2%,107%,–,–
O=C(CNC(=O)c1cccc2ccccc12)Nc1ccccc1Oc1ccc(O)cc1,52.4% [5 µM],55% [5 µM],45.2% [5 µM],43.8% [5 µM],–,22.4% [5 µM],19.6% [5 µM],17.6% [5 µM],–
CC(=O)/C(=C/c1ccc(Cl)cc1)C(=O)c1ccccc1,–,85.4%,65.5%,99.4%,85.2%,–,62%,–,101%
O=C1N=C(N2CCOCC2)S/C1=C\c1cn(-c2ccccc2)nc1-c1ccccc1,90%,92.4%,–,58.9%,93.9%,92.4%,116%,48%,–
O=C(Nc1cccc(-n2cc(-c3ccncc3)c(-c3cc(O)cc(Cl)c3)n2)c1)Nc1ccc(Cl)c(Cl)c1,–,14.9%,-41.3% (active),6.85% (active),5.31% (active),4.11% (active),-27.1% (active),-2.98% (active),–
O=C(COc1cccc(/C=C2\Cc3ccccc3C2=O)c1)c1ccc(Cl)cc1,88.2%,95%,–,154%,104%,89.8%,107%,90.1%,163%
COc1cc(C2CC(C3C(=O)N(C)C(=O)N(C)C3=O)=NN2C=O)cc(OC)c1OC (stereo not given),100%,94%,–,105%,–,82.8%,92.7%,95.1%,87.4%
CCCCCCCCCCNCCSS(=O)(=O)O,101%,31.5%,–,92.6%,98.8%,50.3%,9.96% (active),101%,–
CCOC(=O)c1cnc2c(C)cc(C)cc2c1NCCCN(C)C,41%,37.6%,–,28.7%,-7.71% (active),19.8%,5.24% (active),–,30.7%
O=C1/C(=C/c2cccc(Cl)c2)CCc2ccccc21,–,95.9%,–,103%,76.9%,–,83.3%,–,85.9%
COc1cc(Cl)cc(-c2nn(-c3cccc(NC(=O)c4cc(C(F)(F)F)cc(C(F)(F)F)c4)c3)cc2-c2ccncc2)c1,–,69.8%,54.3%,58.2%,68.6%,57.1%,55.3%,-1.74% (active),–
Clc1ccc2[nH]cc(-c3cncn3CCc3ccccc3)c2c1,34.4%,57.2%,–,66%,39%,54.1%,51%,–,42.8%
c1cc[n+](Cc2ccnc3ccccc23)cc1,–,102%,73.6%,94.2%,91.1%,–,108%,109%,–
O=C1/C(=C/c2ccc(F)cc2)Cc2ccccc21,–,99.5%,92.5%,98.2%,113%,–,98.3%,–,96.7%
COc1cc(C(=O)c2cc3c(cc2C)OCO3)cc(OC)c1OC,–,32.4%,44.8%,36.3%,13.5%,–,23.1%,-2.13% (active),62.8%
CCCCCCCCN(CCO)CCCCCCCC,–,104%,–,96.6%,109%,99.4%,90.7%,111%,109%
COc1cc2c(cc1OC)C(CC1(O)CCCCC1)N(S(=O)(=O)c1ccc(C)cc1)CC2 (stereo not given),–,42.3% [100 µM],25.8% [100 µM],18.5% [100 µM],22% [100 µM],–,3.12% [100 µM] (active),0.608% [100 µM] (active),40.9% [100 µM]
COc1ccc(/C=C2\CCc3ccccc3C2=O)cc1,–,94.5%,87.5%,111%,50.8%,–,73.9%,–,79.8%
COc1cc(/C=C/c2cc(/C=C/c3ccc(O)c(OC)c3)n(C(=O)Cc3ccccc3)n2)ccc1O,–,9.07% (active),-9.97% (active),5.4% (active),20.9%,0.172% (active),1.08% (active),-9.09% (active),–
Cc1[nH]ccc2cc3nc4ccccc4c3cc12,30.7%,27.8%,–,15.4%,52%,17.1%,8.62% (active),4.99% (active),–
CCn1cnc(C[C@H](NC(=O)[C@H](CCCCNC(=O)Nc2cc(C(F)(F)F)cc(C(F)(F)F)c2)NC(=O)Nc2cc(C(F)(F)F)cc(C(F)(F)F)c2)C(=O)OC)c1,–,-6.45% [100 µM] (active),49.4% [100 µM],-40.4% [100 µM] (active),68.4% [100 µM],–,-33.8% [100 µM] (active),-52.4% [100 µM] (active),-36.5% [100 µM] (active)

Compound,growth (EKVX NSCLC),growth (SN12C renal),growth (UO-31 renal),growth (ACHN renal),growth (CAKI-1 renal),growth (CCRF-CEM leukemia),growth (MOLT-4 leukemia),growth (A498 renal),growth (TK-10 renal)
COc1ccc(C(=O)/C=C/c2cccc(Nc3ccnc4cc(Cl)ccc34)c2)cc1,50.9%,25.7%,–,29.6%,–,37.2%,42.3%,39.7%,-11% (active)
COc1cc(/C=C/c2cc(/C=C/c3ccc(O)c(OC)c3)n(C(=O)c3ccc(Cl)cc3)n2)ccc1O,–,13.6%,–,11.5%,17.9%,0.628% (active),5.8% (active),7.49% (active),–
Cc1ccc(NC(=O)c2sc3nc4c(cc3c2N)C(=O)CCC4)cc1,–,87.8%,84.8%,89.9%,56.6%,70.9%,95.9%,-3.97% (active),–
O=C(CNC(=O)c1cccc2ccccc12)Nc1ccccc1Oc1cccc(O)c1,47.2% [5 µM],49% [5 µM],–,51% [5 µM],–,15.1% [5 µM],11.9% [5 µM],11.5% [5 µM],42% [5 µM]
COc1ccc(-c2cc(-c3cccnc3)nc3sc(C(=O)Nc4ccccc4)c(N)c23)cc1OC,–,57.2%,32.2%,41.1%,46.7%,36.9%,32.1%,65.1%,–
CCC(C)C1NC(=O)C(CCNCS(=O)(=O)O)NC(=O)C(NC(=O)C(CCNCS(=O)(=O)O)NC(=O)C(NC(=O)C(CCNCS(=O)(=O)O)NC(=O)CCCCC(C)C)C(C)O)CCNC(=O)C(C(C)O)NC(=O)C(CCNCS(=O)(=O)O)NC(=O)C(CCNCS(=O)(=O)O)NC(=O)C(C(C)CC)NC1=O (stereo not given),83.7%,63.6%,–,94.5%,99.4%,20.7%,66.4%,88.8%,–
Cc1cc(C)cc(S(=O)(=O)n2ccc(-c3ccc4c(c3)CCC(C)(C)O4)n2)c1,–,88%,75%,92.8%,72.5%,96.3%,91.4%,63%,–
COc1ccc(-c2cc(-c3cccnc3)nc(S(=O)(=O)CC(=O)Nc3ccc(C)cc3)c2C#N)cc1OC,–,97.2%,59.8%,98.3%,91.2%,100%,75.2%,–,–
O=C(CN1CCN(c2ccc(Cl)cc2)CC1)N1CCN(c2nnc(-c3ccccc3)c(-c3ccccc3)n2)CC1,29.9%,49.5%,–,39.3%,92.6%,20.4%,-35.1% (active),45.4%,68.8%
CCCCOP(=O)(OCCCC)C(C(=O)OCC)C(CC(=O)OCC)C(=O)OCC (stereo not given),–,100%,91.9%,93.2%,98.4%,–,109%,97.8%,–
CCCCc1n(Cc2ccc3ccccc3c2)cc[n+]1Cc1ccc2ccccc2c1,14.4%,-22.3% (active),–,30%,–,6.82% (active),-17.5% (active),–,-10.4% (active)
CCOc1cc(/C=C/C(=O)C(C(=O)/C=C/c2ccc(OC(=O)CNc3nc4ccccc4[nH]3)c(OCC)c2)C(=O)CNc2nc3ccccc3[nH]2)ccc1OC(=O)CNc1nc2ccccc2[nH]1,-3.49% (active),-22.9% (active),–,-45.6% (active),-12.2% (active),–,-27.5% (active),-9.48% (active),31.8%
O=[N+]([O-])c1ccc(NS(=O)(=O)c2ccc(Cl)c(Cl)c2)cc1,–,60.9%,70%,94%,65.2%,–,81.3%,55.9%,94.3%
COc1ccccc1NC(=O)c1sc2nc3c(cc2c1N)C(=O)CCC3,–,70.2%,70.5%,70.4%,52.7%,67.7%,89.6%,-5.03% (active),–
COc1cccc(/C=C2\Cc3ccccc3C2=O)c1,–,98.8%,90.7%,104%,96.9%,–,93.3%,–,103%
Nc1c(C(=O)Nc2cccc(Cl)c2)sc2nc3c(cc12)C(O)CCC3 (stereo not given),–,35.5%,41.9%,43.3%,37%,15.7%,16.3%,-10.6% (active),–
O=C1/C(=C/c2ccccc2Cl)CCc2ccccc21,–,94.6%,–,112%,81.8%,–,90.9%,–,89.4%
COc1ccc(CCN2C(=O)CCC3=C2CCCC3=O)cc1OC,–,101%,81.8%,100%,109%,–,103%,103%,114%
C=C1CC[C@@H]2[C@](C)(COC(C)=O)[C@H](OC(C)=O)CC[C@@]2(C)[C@@H]1CC(NCc1ccccc1)C1=CCOC1=O (stereo not given in full),53.9%,58.2%,–,46.4%,49.6%,20.9%,-3.86% (active),56.2%,–
COc1ccc([N+](=O)[O-])c(S(=O)(=O)c2ccc(Cl)cc2)n1,–,74.5%,51.7%,26.9%,49.6%,-11.5% (active),2.58% (active),110%,81.1%
COc1cc(/C=C/C(=O)CC(=O)/C=C/c2ccc(OC(=O)C3C4CC5CC(C4)CC3C5)c(OC)c2)ccc1OC(=O)C1C2CC3CC(C2)CC1C3 (stereo not given),109%,108%,–,144%,99.6%,89.8%,103%,109%,96.9%
